Results as given in PubChem BioAssay (NCATS).
Several values for one entry are separate records, joined by “and”; a condition that tells them apart may be missing. Equal entries are not always repeated. Records with an inconclusive call do not appear. Activity calls are given as the source filed them. Unless noted, calls come from the whole dose curve; as a rule, active = well fitted curve in the direction sought with a large enough effect; inconclusive = small, poorly fitted or top-dose-only effect, or another doubt; inactive = no such curve, though single readings can be large; an effect the other way counts as inactive or inconclusive.

Columns and labels:
[1] = target: Estrogen receptor (Homo sapiens) (UniProt P03372); experiment: qHTS assay for small molecule agonists of estrogen receptor alpha signaling (AID 588514; calls by dose curve; note: nearly all actives have a fitted effect of over 70% in size; note: potency is the fitted concentration of half-maximal effect;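 for activation: 0% = vehicle only and 100% = reference agonist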)
Estrogen receptor (Homo sapiens), sequence (P03372 whole entry, looked up): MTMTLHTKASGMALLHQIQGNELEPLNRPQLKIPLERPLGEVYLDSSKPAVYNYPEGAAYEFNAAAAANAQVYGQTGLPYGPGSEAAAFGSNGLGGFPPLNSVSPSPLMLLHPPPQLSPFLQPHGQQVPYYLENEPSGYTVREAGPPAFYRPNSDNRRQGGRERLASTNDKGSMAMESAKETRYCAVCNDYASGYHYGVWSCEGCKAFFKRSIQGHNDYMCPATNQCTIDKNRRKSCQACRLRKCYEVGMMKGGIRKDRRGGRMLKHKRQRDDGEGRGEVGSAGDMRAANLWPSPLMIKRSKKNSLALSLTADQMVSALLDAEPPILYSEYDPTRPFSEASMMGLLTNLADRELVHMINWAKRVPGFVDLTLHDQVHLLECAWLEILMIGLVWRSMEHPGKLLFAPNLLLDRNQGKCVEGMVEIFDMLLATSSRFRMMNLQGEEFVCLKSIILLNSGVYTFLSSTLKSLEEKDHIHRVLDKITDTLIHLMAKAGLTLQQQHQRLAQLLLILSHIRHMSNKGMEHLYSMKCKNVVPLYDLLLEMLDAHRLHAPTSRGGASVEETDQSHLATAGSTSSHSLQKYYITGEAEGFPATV
In short: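 Read-out: CCF4 fluorescence from a beta-lactamase reporter in ER-alpha-UAS-bla HEK 293 cells after 18 hrs of compound exposure at 37 C. Normalized to 20 nM 17-beta-estradiol (100%) and DMSO (0%).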

[2] = qHTS assay for small molecule agonists of retinoid X receptor alpha signaling (AID 588544; calls by dose curve;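 for activation: 0% = DMSO basal wells and 100% = reference agonist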); conditions: HEK293T RXRa-UAS-bla, beta-lactamase reporter, 18 h; 530 nm emission
[3] = target: Retinoic acid receptor RXR-alpha (Homo sapiens) (UniProt P19793); experiment: as above
Retinoic acid receptor RXR-alpha (Homo sapiens), sequence (P19793 whole entry, looked up): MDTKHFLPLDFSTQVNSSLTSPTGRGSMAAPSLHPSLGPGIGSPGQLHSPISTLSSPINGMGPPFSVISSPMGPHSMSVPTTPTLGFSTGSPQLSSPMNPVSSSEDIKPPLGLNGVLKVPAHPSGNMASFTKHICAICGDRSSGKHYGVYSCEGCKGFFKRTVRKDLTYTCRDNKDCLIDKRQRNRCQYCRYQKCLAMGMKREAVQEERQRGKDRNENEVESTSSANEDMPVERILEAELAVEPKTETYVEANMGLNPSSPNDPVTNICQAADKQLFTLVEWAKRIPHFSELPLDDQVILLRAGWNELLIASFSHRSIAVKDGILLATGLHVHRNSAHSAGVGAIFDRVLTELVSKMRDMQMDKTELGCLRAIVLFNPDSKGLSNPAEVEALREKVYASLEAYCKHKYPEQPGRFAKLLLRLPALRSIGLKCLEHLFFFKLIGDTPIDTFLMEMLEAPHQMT

[4] = target: Thyroid hormone receptor beta (Homo sapiens) (UniProt P10828); experiment: qHTS assay for small molecule agonists of thyroid hormone receptor beta signaling (AID 588545; calls by dose curve)
Thyroid hormone receptor beta (Homo sapiens), sequence (P10828 whole entry, looked up): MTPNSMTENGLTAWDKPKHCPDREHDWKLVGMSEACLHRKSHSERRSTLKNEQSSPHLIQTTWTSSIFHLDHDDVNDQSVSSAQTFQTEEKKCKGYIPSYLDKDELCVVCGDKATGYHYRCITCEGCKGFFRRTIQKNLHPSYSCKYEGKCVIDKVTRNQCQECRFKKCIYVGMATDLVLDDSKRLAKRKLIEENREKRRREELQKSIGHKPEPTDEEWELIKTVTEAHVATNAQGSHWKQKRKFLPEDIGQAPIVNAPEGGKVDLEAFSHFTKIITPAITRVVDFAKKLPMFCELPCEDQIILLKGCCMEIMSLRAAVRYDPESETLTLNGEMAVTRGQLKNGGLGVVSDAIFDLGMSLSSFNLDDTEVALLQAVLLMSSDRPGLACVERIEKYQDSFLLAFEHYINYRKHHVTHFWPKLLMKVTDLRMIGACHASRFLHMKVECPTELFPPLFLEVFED
In short: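 Agonist activity was read as beta-lactamase CCF4 fluorescence (405 ex, 460/530 em), scaled between DMSO (0%) and 10 nM T3 (100%), then Hill-fitted for EC50 and efficacy. HEK 293 TR-UAS-bla cells in 2% charcoal/dextran FBS medium were exposed 18 h at 37 C.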

[5] = qHTS assay for small molecule antagonists of retinoid X receptor alpha signaling (AID 588546; active = well fitted inhibition curve with a large enough effect in the signal ratio, with a control signal flat, not every such curve was filed as active; the % refers to the signal ratio;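 note: cells stimulated with 9-cis-retinoic acid as agonist; % is set by controls: 0 for no effect and ±100 for the full control effect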); conditions: HEK293T RXRa-UAS-bla, beta-lactamase ratio, antagonist mode; measured here: W530 green channel, cytotoxicity proxy
In short: (§1)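 Beta-lactamase reporter inhibition, read as CCF4 fluorescence ratio (ex 405, em 460/530 nm) after 2 h at RT. HEK293T UAS-bla cells, 2500/well, were stimulated with 9-cis-RA at 500 or 100 nM final alongside test compound for 18 h at 37 C.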

[6] = target: Retinoic acid receptor RXR-alpha (Homo sapiens) (UniProt P19793); experiment: as above; conditions: HEK293T RXRa-UAS-bla, beta-lactamase ratio, antagonist mode
In short: as §1

[7] = target: Thyroid hormone receptor beta (Homo sapiens) (UniProt P10828); experiment: qHTS assay for small molecule antagonists of thyroid hormone receptor beta signaling (AID 588547; active = well fitted inhibition curve with a large enough effect in the signal ratio, with a control signal flat, not every such curve was filed as active; the % refers to the signal ratio;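 note: cells stimulated with 0.4 nM T3 agonist during compound exposure; series mostly up to about 77 µM; % is set by controls: 0 for no effect and ±100 for the full control effect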); conditions: TR-UAS-bla HEK293, beta-lactamase ratio, antagonist mode, 18 h
In short: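 TR-UAS-bla GripTite HEK293 cells in 2% charcoal/dextran FBS medium were preincubated 4 h at 37 C, given compound (0.59 nM to 92 uM) plus 0.4 nM T3 (final) for 18 h, then CCF4 for 2 h at RT; Hill fit gave IC50.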

[8] = qHTS assay for environmental chemicals that activate the Aryl hydrocarbon Receptor (AhR) signaling pathway (AID 651777); conditions: 1A2-DRE human hepatoma cells, luciferase, 24 h; activation: stronger effect = higher value; note: nearly all actives have a fitted effect of over 15% in size; note: potency is the fitted concentration of half-maximal effect; for activation: % of control where 0% means no effect
In short: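 Induction of CYP1A2 transcription through AhR is detected by luciferase in 1A2-DRE hepatoma cells. Compounds or DMSO act for 24 hr at 37 C before a 30 min One-Glo step at room temperature.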

[9] = qHTS assay for small molecule agonists of the antioxidant response element (ARE) signaling pathway measured by Nrf2-dependant transcriptional activity (AID 720636; active = well fitted curve in the direction sought with a large enough effect in the repeat runs; an effect the other way counts as inactive or inconclusive;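 note: HepG2 cells with an ARE-driven luciferase reporter; % of control where 0% means no effect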)
In short: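 We exposed ARE-luc HepG2 cells, seeded in assay medium with 1% dialyzed FBS and allowed 6 hr to adhere, to test compounds overnight (16 hr, 37 C) before measuring luciferase with ONE-Glo.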

[10] = qHTS assay for small molecule agonists of the antioxidant response element (ARE) signaling pathway measured by Nrf2-dependant transcriptional activity - cell viability counter screen (AID 720653; active = well fitted curve in the direction sought with a large enough effect in the repeat runs; an effect the other way counts as inactive or inconclusive; note: % is set by controls: 0 for no effect and ±100 for the full control effect); conditions: ARE-bla HepG2 viability, CellTiter-Glo ATP luminescence, 16 h; max response: stronger effect = lower value
In short: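 ARE-bla HepG2 cells (2,000/well) rested 5 hrs at 37C/5% CO2, then exposed to compounds in DMSO for 16 hrs. Viability was read in the same wells as intracellular ATP by luminescence, 30 min at room temperature after reagent addition.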

[11] = qHTS assay for cell viability of HEK293 cells (AID 743288); conditions: ATP luminescence (CellTiter-Glo), 18 h; max response: stronger effect = lower value; note: % is set by controls: 0 for no effect and ±100 for the full control effect; nearly all actives have a fitted effect of over 50% in size
In short: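 Steps: plate 2,000 parental HEK293 cells per well; incubate ≥5 h, 37 C; add compounds in DMSO; incubate 18 h, 37 C; add CellTiter-Glo; wait 30 min at room temperature; read luminescence.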

[12] = qHTS assay for cell viability of the p53RE-bla HCT-116 cell line (AID 743292); note: % is set by controls: 0 for no effect and ±100 for the full control effect; nearly all actives have a fitted effect of over 55% in size
In short: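 In this qHTS counter-screen, metabolically competent p53RE-bla HCT-116 cells were counted via their ATP content. Compounds were applied for 16 h at 37 C and luciferase-coupled luminescence was measured.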

[13] = target: Nuclear receptor subfamily 1 group I member 2 (Rattus norvegicus) (UniProt Q9R1A7); experiment: qHTS assay for small molecule activators of the rat pregnane X receptor (rPXR) signaling pathway (AID 651751; call rule not given here; note: 0% is about no effect); conditions: rPXR reporter cells, luciferase (One-Glo), 24 h
Nuclear receptor subfamily 1 group I member 2 (Rattus norvegicus), sequence (Q9R1A7 whole entry, looked up): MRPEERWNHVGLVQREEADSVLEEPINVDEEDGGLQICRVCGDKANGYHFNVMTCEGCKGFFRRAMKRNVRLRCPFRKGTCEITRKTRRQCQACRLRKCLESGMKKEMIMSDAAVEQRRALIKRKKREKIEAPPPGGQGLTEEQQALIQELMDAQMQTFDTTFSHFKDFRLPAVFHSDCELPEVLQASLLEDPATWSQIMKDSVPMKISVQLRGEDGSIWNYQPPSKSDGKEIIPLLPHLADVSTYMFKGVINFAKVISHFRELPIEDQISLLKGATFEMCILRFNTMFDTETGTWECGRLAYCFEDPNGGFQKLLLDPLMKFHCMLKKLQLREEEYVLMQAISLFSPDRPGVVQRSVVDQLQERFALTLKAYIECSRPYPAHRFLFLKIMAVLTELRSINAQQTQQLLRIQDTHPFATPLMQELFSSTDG

[14] = qHTS assay for small molecule activators of the human pregnane X receptor (PXR) signaling pathway (AID 720659; call rule not given here; note: 0% is about no effect)
[15] = target: Peroxisome proliferator-activated receptor gamma (Homo sapiens) (UniProt P37231); experiment: qHTS assay for small molecule agonists of peroxisome proliferator-activated receptor gamma signaling (AID 588536; active = well fitted curve in the direction sought with a large enough effect in the signal ratio, with a control signal flat, not every such curve was filed as active; the % refers to the signal ratio;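 note: 0% = DMSO basal wells and 100% = rosiglitazone at 2 µM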)
Peroxisome proliferator-activated receptor gamma (Homo sapiens), sequence (P37231 whole entry, looked up): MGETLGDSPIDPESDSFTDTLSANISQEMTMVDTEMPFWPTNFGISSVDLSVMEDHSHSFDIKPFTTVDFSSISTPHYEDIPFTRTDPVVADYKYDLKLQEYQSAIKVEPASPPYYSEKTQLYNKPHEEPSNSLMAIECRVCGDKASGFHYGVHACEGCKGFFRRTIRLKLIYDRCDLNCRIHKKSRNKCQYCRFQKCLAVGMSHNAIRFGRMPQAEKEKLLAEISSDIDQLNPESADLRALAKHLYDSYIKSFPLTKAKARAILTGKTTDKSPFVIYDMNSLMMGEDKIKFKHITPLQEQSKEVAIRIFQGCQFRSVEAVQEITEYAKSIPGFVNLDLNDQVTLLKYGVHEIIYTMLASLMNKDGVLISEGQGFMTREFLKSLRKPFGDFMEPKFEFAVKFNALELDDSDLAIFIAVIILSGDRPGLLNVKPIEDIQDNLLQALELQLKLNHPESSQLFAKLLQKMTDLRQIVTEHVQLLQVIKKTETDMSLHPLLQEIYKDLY
In short: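 Beta-lactamase reporter read-out: CCF4 fluorescence (ex 405, em 460/530 nm) after 2 h at RT. HEK293 GeneBLAzer cells were treated for 16 h at 37 C. Hill fits gave EC50 and efficacy versus 2 uM rosiglitazone (100%) and DMSO (0%).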

[16] = target: Peroxisome proliferator-activated receptor gamma (Homo sapiens) (UniProt P37231); experiment: qHTS assay for small molecule antagonists of peroxisome proliferator-activated receptor gamma signaling (AID 588537; active = well fitted inhibition curve with a large enough effect in the signal ratio, with a control signal flat, not every such curve was filed as active; the % refers to the signal ratio;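 note: reporter cells co-stimulated with 50 nM rosiglitazone agonist during compound treatment; % of control where 0% means no effect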)
In short: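 HEK293 cells, PPAR-gamma-UAS-bla, 3000/well. Pre-incubation 6-6.5 h, 37 C. Compound titration with rosiglitazone 50 nM final, 16 h. CCF4 dye, 2 h RT, dual-emission fluorescence.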

[17] = target: Vitamin D3 receptor (Homo sapiens) (UniProt P11473); experiment: qHTS assay for small molecule agonists of vitamin D receptor signaling (AID 588543; calls by dose curve;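 note: 0% = DMSO basal and 100% = reference agonist control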)
Vitamin D3 receptor (Homo sapiens), sequence (P11473 whole entry, looked up): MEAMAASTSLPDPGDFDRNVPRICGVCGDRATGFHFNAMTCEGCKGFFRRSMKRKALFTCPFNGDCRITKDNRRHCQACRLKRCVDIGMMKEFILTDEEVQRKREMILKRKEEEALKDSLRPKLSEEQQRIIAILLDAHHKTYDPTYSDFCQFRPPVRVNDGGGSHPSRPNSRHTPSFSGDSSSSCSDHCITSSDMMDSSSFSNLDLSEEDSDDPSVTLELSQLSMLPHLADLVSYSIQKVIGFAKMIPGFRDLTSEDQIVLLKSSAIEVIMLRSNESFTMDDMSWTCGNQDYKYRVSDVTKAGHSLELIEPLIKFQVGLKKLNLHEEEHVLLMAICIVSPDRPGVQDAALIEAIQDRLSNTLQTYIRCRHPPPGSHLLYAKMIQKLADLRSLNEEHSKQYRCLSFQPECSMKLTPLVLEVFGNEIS
In short: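 VDR-UAS-bla HEK293T cells, 2000/well, 2% charcoal-stripped FBS; compound titration 16 h at 37 C; CCF4 beta-lactamase ratio read. Normalized to 50 nM 1-alpha,25-dihydroxyvitamin D3 (100%) and DMSO; Hill fit gives EC50, efficacy.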

[18] = qHTS assay for small molecule activators of the p53 signaling pathway (AID 651743; active = well fitted activation curve with a large enough effect in the signal ratio, not every such curve was filed as active; the % refers to the signal ratio; note: series mostly up to about 92 µM; % of control where 0% means no effect); conditions: HCT-116 p53RE-bla, beta-lactamase FRET ratio, 16 h; activation: stronger effect = higher value
In short: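 Here HCT-116 cells with an integrated p53-responsive beta-lactamase gene were incubated with compounds (16 hours, 37 C) after a 5-hour plating period; beta-lactamase activity was detected as fluorescence intensity via B/G FRET substrate.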

[19] = target: Peroxisome proliferator-activated receptor alpha (Homo sapiens) (UniProt Q07869); experiment: qHTS assay for small molecule agonists of the peroxisome proliferator-activated receptor alpha (PPARalpha) signaling pathway (AID 651778); conditions: PathHunter PPARalpha complementation, chemiluminescence, 6 h; max response: stronger effect = higher value; note: % of control where 0% means no effect
Peroxisome proliferator-activated receptor alpha (Homo sapiens), sequence (Q07869 whole entry, looked up): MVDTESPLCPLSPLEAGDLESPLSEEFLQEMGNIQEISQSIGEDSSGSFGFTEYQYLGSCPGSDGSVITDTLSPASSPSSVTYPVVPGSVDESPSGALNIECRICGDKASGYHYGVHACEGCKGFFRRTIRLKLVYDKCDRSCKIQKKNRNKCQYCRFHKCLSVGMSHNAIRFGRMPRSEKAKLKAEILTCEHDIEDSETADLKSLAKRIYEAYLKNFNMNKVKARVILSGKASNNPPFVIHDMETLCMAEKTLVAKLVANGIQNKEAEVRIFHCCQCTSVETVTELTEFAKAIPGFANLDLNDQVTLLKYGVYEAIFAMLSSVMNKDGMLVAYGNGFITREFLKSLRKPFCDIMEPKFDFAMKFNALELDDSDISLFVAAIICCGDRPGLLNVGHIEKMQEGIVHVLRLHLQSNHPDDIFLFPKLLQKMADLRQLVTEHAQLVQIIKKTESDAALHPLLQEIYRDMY
In short: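 Cells plated at 2,000/well and held overnight at 37 C, 5% CO2, then compound added by pin tool for 6 hr; after PathHunter detection reagent and 60 min at room temperature, chemiluminescence from enzyme complementation was read.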

[20] = qHTS assay for small molecule antagonists of peroxisome proliferator-activated receptor delta signaling (AID 588535); conditions: HEK293T PPARd-UAS-bla, beta-lactamase FRET ratio, 18 h; 460 nm channel;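 note: cells co-treated with a PPAR-delta agonist as stimulator during compound exposure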
In short: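 Compounds tested in titration on PPAR-delta-UAS-bla HEK293T cells grown in charcoal/dextran-stripped serum (2%); beta-lactamase activity read via CCF4 emission at 460 and 530 nm.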

CCCCCCCCCCCC(=O)N(C)CC(=O)O
inactive: Potency [1] | Potency [3] | Potency [4] | max response [6] 6.82% | activity change % (negative = inhibition) [7] 5.42% | activation [8] 0.0412% | Potency [9] | max response [10] 19.7% | max response [11] -6.6% | Potency [12] | max response [13] -2.95% | outcome [14]
7.91%: max response [5]
21.8%: max response [2]

CCCOC(=O)c1ccc(C(=O)OCCC)nc1
6.56%: max response [5]
inactive: outcome [15] | Potency [16] | outcome [17] | max response [6] -17.9% | activation [18] -3.13% | activation [8] -2.64% | max response [19] -0.236% | Potency [9] | max response [10] 22.4% | max response [11] -23.4% | max response [13] -3.51% | outcome [14]

Cc1ccc(N=Nc2c(O)ccc3ccccc23)c([N+](=O)[O-])c1
-14.3%: max response [2]
inactive: Potency [1] | outcome [17] | Potency [3] | Potency [4] | max response [6] -0.783% | activity change % (negative = inhibition) [7] -2.29% | max response [19] 0.597% | max response [10] -11.8% | max response [11] -2.16% | Potency [12] | max response [13] 5.08%
active: Potency [8] 17.8 µM
39.9%: max response [20]
-4.75%: max response [5]

CC(=O)Nc1ccc(N=Nc2cc(C)ccc2O)cc1
inactive: Potency [1] | outcome [17] | Potency [3] | Potency [4] | max response [6] -20.6% | activation [18] -6.18% | max response [19] -3.57% | max response [10] 1.65% | max response [11] -16.4% | Potency [12] | max response [13] 1.28%
-4.33%: max response [5]
active: Potency [8] 4.47 µM
14%: max response [20]
3.3%: max response [2]

CN=C(N)NCC1CCOC1 (stereo not given)
-4.8%: max response [5]
inactive: Potency [1] | outcome [15] | Potency [16] | Potency [3] | Potency [4] | max response [6] 8.29% | activity change % (negative = inhibition) [7] -7.34% | activation [18] 20.9% and -3.95% | activation [8] 14.3% and -0.391% | max response [19] -3.68% and 0.552% | Potency [9] | max response [10] -1.14% | max response [11] -9.41% | Potency [12] | max response [13] -8.95% and -6.71% | outcome [14]
-7.78%: max response [2]
42%: max response [20]

Cc1ccc(Cl)cc1Cl
-6.55%: max response [5]
inactive: outcome [17] | Potency [4] | max response [6] -30.4% | activity change % (negative = inhibition) [7] -1.13% | activation [8] 1.78% | max response [19] -0.243% | Potency [9] | max response [10] 7.57% | max response [11] -8.46% | Potency [12] | max response [13] 1.69% | outcome [14]

c1ccc2cc3c(ccc4ccccc43)cc2c1
inactive: Potency [16] | Potency [3] | Potency [4] | activity change % (negative = inhibition) [7] -17.7% | max response [19] -0.566% | max response [10] -18.2% | max response [11] -8% | Potency [12]
-11.9%: max response [5]
4.49%: max response [2]

Nc1ccc(N)c2c1C(=O)c1c(N)ccc(N)c1C2=O
-9.83%: max response [2]
inactive: Potency [1] | outcome [15] | Potency [16] | outcome [17] | Potency [3] | Potency [4] | activity change % (negative = inhibition) [7] 20.4% | activation [8] 12.2% | max response [19] 7.09% | max response [10] -2.4% | max response [11] -28.2% | Potency [12] | max response [13] -7.59% | outcome [14]

FC(F)(F)c1ccc(Cl)c(Cl)c1
inactive: Potency [1] | outcome [15] | Potency [16] | outcome [17] | Potency [3] | Potency [4] | max response [6] -9.01% | activity change % (negative = inhibition) [7] 7.4% | activation [18] -5.24% | activation [8] 3.72% | max response [19] 0.167% | Potency [9] | max response [10] -4.28% | max response [11] -13.4% | Potency [12] | max response [13] -0.267% | outcome [14]
40.3%: max response [20]
5.97%: max response [5]
-13.8%: max response [2]

CCCCCCCCC(=O)O
inactive: Potency [3] | max response [6] -41.9% | activity change % (negative = inhibition) [7] 3.07% | activation [18] 4.29% | activation [8] 2.74% | max response [19] 1.35% | Potency [9] | max response [10] -7.02% | max response [11] -14.6% | Potency [12] | max response [13] -1.4% | outcome [14]
-21.9%: max response [2]
-26.9%: max response [20]
-8.04%: max response [5]

CCc1c(C(=O)O)c(=O)cnn1-c1ccc(Cl)cc1
inactive: Potency [1] | outcome [15] | Potency [16] | outcome [17] | Potency [4] | max response [6] 7.37% | activity change % (negative = inhibition) [7] 4.34% | activation [18] 1.9% | activation [8] 0.0279% | max response [19] 3.7% | Potency [9] | max response [10] -3.97% | max response [11] -15.5% | Potency [12] | max response [13] -1.29% | outcome [14]
-1.3%: max response [5]
48.3%: max response [20]

CC1COCc2cc3c(cc21)C(C)(C)C(C)C3(C)C (stereo not given)
-17.6%: max response [5]
-11.9%: max response [2]
active: Potency [1] 11.2 µM
-16.1%: max response [20]
inactive: outcome [15] | outcome [17] | Potency [3] | Potency [4] | activity change % (negative = inhibition) [7] 0.269% | activation [18] -1.06% | activation [8] 1.13% | max response [19] 7.58% | Potency [9] | max response [10] -2.78% | max response [11] -3.83% | Potency [12] | max response [13] 3.75%

COc1nc(C)nc(NC(=O)NS(=O)(=O)c2ccccc2OCCCl)n1
11.2%: max response [5]
-8.8%: max response [20]
inactive: Potency [1] | outcome [15] | outcome [17] | Potency [4] | max response [6] 20.3% | activity change % (negative = inhibition) [7] 1.88% | activation [18] -4.39% | activation [8] 2.11% | max response [19] 1.06% | Potency [9] | max response [10] 14.8% | max response [11] 6.67% | max response [13] 5.75% | outcome [14]
